Lamin A splicing = modulators of lamin A splicing; HeLa LMNA splicing GFP/RFP minigene ratio, 48 h; Potency, µM (highest dose often 46.1 µM), actives largely listed as inhibitors; actives 0.01% (n = 200,000); active = well fitted inhibition curve with a large enough effect in the signal ratio, with a control signal flat, not every such curve was filed as active; inconclusive = small, poorly fitted or top-dose-only effect, or effect the other way, or a change in a side signal; the % refers to the signal ratio
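S3 HeLa cells stably expressing lamin A-EGFP splicing minigene plus DsRed2, 600 cells/well, 48 h compound exposure at 37C. Laser-scanning cytometry; analysed as GFP (500-530 nm)/RFP (575-640 nm) total intensity ratio; 0.5% DMSO vehicle.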
Luc counter = counter-screen: inhibitors of Kinase-Glo firefly luciferase; Kinase-Glo luciferase, ATP luminescence, 8 min; Potency, µM (doses to about 38.3 µM), actives largely listed as inhibitors; actives 0.28% (n = 200,000); AID 1379; active = well fitted inhibition curve with a large enough effect; inconclusive = small, poorly fitted or top-dose-only effect; note: nearly all actives have a fitted effect of over 60% in size
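Light output from Kinase-Glo luciferase with luciferin and 10 uM ATP in 50 mM imidazole pH 7.2, KCl, MgCl2, Tween 20, BSA; compound pin-delivered, 8-min ambient incubation, then luminescence read.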
ALDH1A1 inh = ALDH1A1 (human) enzyme inhibition; P00352; Purified ALDH1A1, NADH fluorescence, propionaldehyde substrate; Potency, µM (series often up to 75.3 µM), hits mostly inhibitors; actives 7.3% (n = 220,000); AID 1030
Target sequence (P00352 whole entry, looked up): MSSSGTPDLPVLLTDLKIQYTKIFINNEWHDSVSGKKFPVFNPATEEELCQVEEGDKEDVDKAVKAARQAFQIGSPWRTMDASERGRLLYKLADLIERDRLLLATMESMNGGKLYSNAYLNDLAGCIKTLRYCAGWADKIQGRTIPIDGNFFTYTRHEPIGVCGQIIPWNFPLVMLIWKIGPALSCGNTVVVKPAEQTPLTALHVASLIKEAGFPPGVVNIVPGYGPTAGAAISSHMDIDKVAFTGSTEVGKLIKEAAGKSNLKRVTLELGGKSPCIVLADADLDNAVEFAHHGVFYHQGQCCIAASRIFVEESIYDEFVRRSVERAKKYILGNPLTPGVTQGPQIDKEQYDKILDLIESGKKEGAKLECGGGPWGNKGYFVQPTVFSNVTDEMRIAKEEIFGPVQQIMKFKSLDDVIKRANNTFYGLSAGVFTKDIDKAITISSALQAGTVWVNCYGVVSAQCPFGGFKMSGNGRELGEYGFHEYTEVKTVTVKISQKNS
HPGD inh = inhibitors of human 15-hydroxyprostaglandin dehydrogenase (HPGD). P15428. purified HPGD, NADH fluorescence kinetic, PGE2 substrate. Potency, µM, usual class: inhibitors. actives 4.3% (n = 150,000). AID 894
Target sequence (P15428 whole entry, looked up): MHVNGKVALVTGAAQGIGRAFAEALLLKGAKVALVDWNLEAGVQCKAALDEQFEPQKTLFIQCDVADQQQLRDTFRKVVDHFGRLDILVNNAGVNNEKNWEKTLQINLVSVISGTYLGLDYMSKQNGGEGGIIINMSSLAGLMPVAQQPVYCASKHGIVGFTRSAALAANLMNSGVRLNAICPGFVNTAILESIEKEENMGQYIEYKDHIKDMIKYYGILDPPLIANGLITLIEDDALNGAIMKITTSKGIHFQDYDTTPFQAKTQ
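NADH formation kinetics: reaction with 30 uM PGE2 and 1 mM NAD+ (final), 20 nM enzyme, Tris-HCl pH 8 with Tween 20, after 15 min compound preincubation at room temperature. Fluorescence change, last versus first of five reads.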
PNC assembly inh = inhibitors of perinucleolar compartment assembly; AID 2417; activity change (PNC), negative = inhibition, % at 10 µM; actives 3.1% (n = 140,000); PC3M PTB-GFP, PNC prevalence imaging, 16 h; active compounds read low;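 active = readout at or below -70, meaning at least 70% loss of cells showing the perinucleolar compartment, a nuclear body marking cancer cells; inconclusive = readout between -30 and a set limit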
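PC3M cells stably expressing PTB-GFP, 750–1000 cells/well, treated 16 h at 37 °C with compound (23 nl of library stock), in duplicate. After paraformaldehyde fixation and Hoechst stain, imaged at 20x; PNC prevalence scored by image analysis.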
IMPase cell inh = cell-permeable inhibitors of inositol monophosphatase (IMPase); P97697; CHO-M1 cells, IP1 accumulation, HTRF TR-FRET ratio; inhibition (IP1 accumulation), % at 46.1 µM; 120,000 tested, under 10 active; AID 901; active = well fitted curve in the direction sought with a large enough effect in the signal ratio, not every such curve was filed as active; inconclusive = small, poorly fitted or top-dose-only effect, or a change in a side signal; inactive = no such curve, though single readings can be large or run the other way; the % refers to the signal ratio;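 note: cells stimulated with carbachol in lithium chloride buffer; higher means more IMPase inhibition seen as more IP1 and lower FRET ratio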
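In this qHTS, compounds (final up to 46 uM) act on CHO-M1 cells that are then activated through the M1 receptor with carbachol, in pH 7.4 buffer containing 50 mM LiCl, for 30 min. IP1 accumulation is quantified by the IP-One immunoassay.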
A number is an active result; n = inactive; u = inconclusive; x = not tested or not shown; [ ] = dose if it differs, or a comment. An excerpt weighted towards active compounds, which were near 10% of everything screened. Unless noted, calls come from the whole dose curve; as a rule, active = well fitted inhibition curve with a large enough effect (not every such curve was filed as active); inconclusive = small, poorly fitted or top-dose-only effect, or another doubt; inactive = no such curve, though single readings can be large or run the other way.

SMILES	Lamin A splicing	Luc counter	ALDH1A1 inh	HPGD inh	PNC assembly inh	IMPase cell inh
CCc1nnc(NC(=O)C2CCN(c3cnccn3)CC2)s1	n	n	u	n	u	n
Cc1nc(=O)cc(-c2ccccc2)n1-c1ccccc1	n	n	n	n	-107.8	n
O=C(O)CC12C[C@H]3C[C@@H](C1)CC(n1ncc(N4CCN(c5ccccc5)CC4)c(Cl)c1=O)(C3)C2	n	n	7.94µM	n	n	n
Cc1nn(C(C)(C)C)c(N)c1-c1ccccc1	n	n	n	28.2µM	n	x
CNC(=O)c1ccc(Nc2nnc(-c3ccc(C)c(S(=O)(=O)NCC4CCCO4)c3)c3ccccc23)cc1 (stereo not given)	n	n	u	25.1µM	n	x
CN(C)CC(=O)N1c2ccccc2CCc2ccc(NC(=O)c3ccc(N)cc3)cc21	n	n	u	n	-85	n
O=C(Nc1ccc2cn[nH]c2c1)c1c(Cl)cccc1Cl	n	n	n	22µM	n	n
O=c1[nH]c2ccc(Br)cc2c(-c2ccccc2)c1N1CCOCC1	n	n	u	n	n	n
CCC1CN(C(=O)N2CCC(C(=O)NCCC3=CCCCC3)CC2)c2cc(C)ccc2O1 (stereo not given)	n	x	x	x	x	x
CCN(CC)CCCC(C)n1c(-c2ccccc2)nc2c(NC3CCCCC3)nc(C)nc21 (stereo not given)	x	n	u	u	x	x
COc1ccc(N2CCN(C(CNC(=O)CC(C)C)c3ccc4c(c3)OCO4)CC2)cc1 (stereo not given)	n	x	x	x	x	x
CCNc1ncc2ncc(=O)n(CCOC)c2n1	n	x	u	x	x	x
N#CCCn1c(=O)cnc2cnc(N3CCNCC3)nc21	x	n	u	u	x	x
CCOc1ccc(OCC(=O)Nc2nccs2)cc1	x	11µM	n	x	x	x
Cc1ccc(-c2ccc(=O)n(CC(=O)N3CCN(c4cccc(C)c4)C(C)C3)n2)cc1 (stereo not given)	n	n	n	n	n	n
CCc1ccc2c(c1)C1(C(=O)N2)N2CCCC2C(C(=O)c2ccc3ccccc3c2)C12C(=O)Nc1ccccc12 (stereo not given)	u	n	n	n	n	n
O=C(Nc1ccccc1Cl)N1CCN(c2ccc3nnc(-c4ccccc4)n3n2)CC1	n	n	u	u	n	n
COc1ccc(-c2noc(CSc3nc(-c4ccccc4)cc(=O)[nH]3)n2)cc1	n	n	n	n	u	n
CC(C)Oc1ccc2c(=O)c3cc(C(=O)O)ccc3oc2c1	x	n	u	u	x	n
COc1ccc(NC(=O)N2CCN(c3ccc([N+](=O)[O-])cc3)CC2)cc1OC	x	n	8.9µM	x	x	x
CC(=O)Nc1ccc(C(=O)CSc2ncn(-c3ccccc3)n2)cc1	n	n	u	13µM	n	n
O=C(/C=C/Nc1ccc(F)cc1)c1ccco1	n	u	n	n	n	n
COC(=O)NCc1ccc2c(c1)OCO2	n	n	n	n	u	n
CC(C)(C)c1cc(/C=C(\C#N)C(N)=S)cc(C(C)(C)C)c1O	u	n	2.82µM	u	x	n
Cc1c(C(=O)Nc2ccc(OCc3ccccc3)cc2)cccc1[N+](=O)[O-]	n	n	n	n	n	n
SMILES	Lamin A splicing	Luc counter	ALDH1A1 inh	HPGD inh	PNC assembly inh	IMPase cell inh
CCOC(=O)/C(C#N)=C/c1cc(C)n(-c2ccc(Br)cc2)c1C	n	n	n	n	n	n
COc1cc(C)c(C(C)C)cc1S(=O)(=O)N1CCOCC1	n	n	3.2µM	n	n	n
COc1cccc2cc(-c3cn4c(n3)sc3cc(F)ccc34)c(=O)oc12	n	x	x	x	x	x
CC(C)NC(=O)c1ccc(COCC(F)(F)C(F)F)cc1	n	n	n	n	n	n
CCCC(=O)Nc1nc(-c2ccc3c(c2)CCN3S(C)(=O)=O)cs1	n	n	u	n	n	n
Cc1cnnn1-c1cccc([N+](=O)[O-])c1	n	n	n	x	x	x
O=C(c1cnn(C(=O)COc2ccc(Cl)cc2)c1)c1ccccc1O	n	n	4.5µM	n	u	x
COC(=O)c1ccc(C(=O)OC)c(NC(=O)COc2ccccc2OC)c1	n	n	12.6µM	n	n	n
O=C(c1cc2ccccc2cc1OCC(O)CN1CCCCC1)N1CCCCC1 (stereo not given)	n	n	u	11.2µM	n	n
CCOC(=O)N1CCC(=NNS(=O)(=O)c2cccc([N+](=O)[O-])c2)CC1	n	n	10µM	n	n	n
NC(=O)c1cc(-c2ccccc2)nc(Oc2ccccc2)n1	n	n	n	n	-117	n
Cc1ccccc1C(=O)N1CCN(c2ncnc3c2cnn3-c2ccccc2)CC1	u	n	7.94µM	n	n	n
Cc1nc(CCNC(=O)Cc2ccc(Cl)cc2)cs1	n	n	n	n	-90	n
CC(=O)c1ccc(NC(=O)Nc2ccc(NS(=O)(=O)c3ccc(C)cc3)cc2)cc1	u	x	u	x	n	n
COc1cccc(-n2ccn(CC(=O)Nc3ccccc3F)c(=O)c2=O)c1	n	x	x	x	x	x
Cc1ccc(C(c2nnnn2Cc2cccs2)N2CCN(C(=O)c3ccco3)CC2)cc1 (stereo not given)	n	n	4.47µM	n	u	n
COc1cc(C(=O)NNC(=O)c2ccc(NC(C)=O)cc2)cc(OC)c1OC	x	n	n	x	x	x
COc1ccccc1-c1nccc(Nc2ccc(F)cc2)n1	u	x	n	x	x	x
Cc1cc(C)c2nc(N3CCC(C(=O)N4CCCC4)CC3)sc2c1	u	n	n	13µM	n	n
Cc1nn(-c2ccc(N3CCOCC3)nn2)c(C)c1CCC(=O)Nc1ccc(F)cc1F	n	x	x	x	x	x
O=C(O)C1CCCN(S(=O)(=O)c2cccs2)C1 (stereo not given)	n	n	n	n	-100.0	n
CC1=CS(=O)(=O)CC1Sc1ncn[nH]1 (stereo not given)	n	n	n	n	-100	n
COc1ccc(C(=O)N[C@H](C(=O)OCC(=O)NC(=O)c2cccn2C)C(C)C)cc1	n	n	n	n	n	n
O=C(c1ccc(C#CC2(O)CCCCC2)cc1)N1CCN(C(c2ccccc2)c2ccccc2)CC1	u	n	25.1µM	n	n	n
CO[C@@H]1/C=C\CC(=O)N[C@@H](C)C(=O)OC[C@@H](OC)[C@H](C)/C=C\CC(=O)OC[C@H]1C	x	x	n[13.5 µM]	x	x	x
CCOC(=O)c1c(N)sc2c1C1CCN2CC1	n	x	n	x	n	n
CC1CCCN(C(=O)C2CCN(CC3CC=CCC3)CC2)C1 (stereo not given)	n	n	u	n	-100	n
O=C(NCC1CCCO1)c1ccc(COCC(F)(F)C(F)F)cc1 (stereo not given)	n	n	n	14µM	n	n[1.84 µM]

Assay outcomes as filed in PubChem.
